The campaign covered roughly 39,000 compounds. About 3,300 (8.5%) were called active. For the sample, actives were picked, then their nearest neighbours and some compounds at random.
System: HepG2
Assay: cytotoxicity call (relative viability < 0.9)
Details: 10 µM

Structure (SMILES) | cytotoxicity call
C[C@H]1CN([C@@H](C)CO)S(=O)(=O)c2ccc(C#CCC3CCCC3)cc2O[C@H]1CN(C)C(=O)c1cnccn1 | inactive
C[C@@H]1CN([C@H](C)CO)S(=O)(=O)c2ccc(-c3ccc(F)cc3)cc2O[C@H]1CN(C)S(C)(=O)=O | inactive
C[C@@H]1CN([C@@H](C)CO)S(=O)(=O)c2ccc(-c3cccnc3)cc2O[C@@H]1CN(C)C(=O)c1ccc2c(c1)OCO2 | inactive
C[C@@H]1CN([C@H](C)CO)C(=O)c2cccc(NC(=O)Nc3cccc4ccccc34)c2O[C@@H]1CN(C)S(=O)(=O)c1ccc(F)cc1 | inactive
N#CCC(=O)NCc1ccccn1 | inactive
CN[C@H]1CC[C@@H](c2ccc(Cl)c(Cl)c2)c2ccccc21 | active
COc1cccc(S(=O)(=O)N(C)C[C@@H]2Oc3ncc(-c4ccccc4)cc3C(=O)N([C@H](C)CO)C[C@@H]2C)c1 | inactive
Cc1ccc(Oc2ccccc2)c(NC(=O)c2ccccc2)c1 | active
Cc1ccc(S(=O)(=O)Nc2cccc3c2O[C@H](CN(C)S(=O)(=O)c2ccccc2)[C@@H](C)CN([C@H](C)CO)C3=O)cc1 | inactive
CC(C)(C)OC(=O)CC[C@@]12N=C(c3ccc(OCCCO)cc3)O[C@@H]1c1ccccc1CN(C(=O)c1ccccc1)C2=O | active
C[C@@H]1CN([C@H](C)CO)C(=O)c2cccc(NC(=O)c3ccc(-c4nccs4)cc3)c2O[C@@H]1CN(C)CC1CCCCC1 | inactive
COc1ccc(NC(=O)N(C)C[C@H]2OCCCC[C@H](C)Oc3ccc(NS(=O)(=O)c4ccccc4)cc3C(=O)N([C@@H](C)CO)C[C@@H]2C)cc1 | inactive
NCCCn1c2c(c3ccccc31)CCCC2 | active
COCC#Cc1ccc2c(c1)O[C@H](CN(C)S(=O)(=O)c1ccc(OC)cc1)[C@@H](C)CN([C@H](C)CO)S2(=O)=O | inactive
Cc1ccc(S(=O)(=O)N(C)C[C@H]2Oc3ccc(NS(=O)(=O)c4cccs4)cc3C(=O)N([C@@H](C)CO)C[C@H]2C)cc1 | inactive
C[C@@H]1CCCCO[C@@H](CN(C)C(=O)C2CCCCC2)[C@@H](C)CN([C@@H](C)CO)C(=O)c2cc(NC(=O)NC3CCCCC3)ccc2O1 | inactive
O=C(C[C@@H]1CC[C@H]2[C@@H](COC[C@@H](O)CN2C(=O)Nc2ccc(Cl)cc2)O1)NC1Cc2ccccc2C1 | inactive
Cc1ccc(S(=O)(=O)N(C)C[C@@H]2OCCCC[C@H](C)Oc3ccc(NC(=O)Cc4ccccc4)cc3C(=O)N([C@H](C)CO)C[C@@H]2C)cc1 | active
O=[N+]([O-])c1ccc(Oc2ccc(-c3ccccc3)cc2)cc1 | active
O=C(O)CCCCCCCCCCCC[C@@H]1C=CCC1 | inactive
C[C@@H]1CCCCO[C@@H](CN(C)Cc2ccc(C(F)(F)F)cc2)[C@H](C)CN([C@@H](C)CO)C(=O)c2cc(NC(=O)Nc3ccc(C(F)(F)F)cc3)ccc2O1 | inactive

Structure (SMILES) | cytotoxicity call
COCCOC(=O)N1C(=O)[C@@]2(c3cc(C#CC4(O)CCCCCC4)ccc31)[C@H](c1ccc(OCCO)cc1)N1[C@H](c3ccccc3)[C@H](c3ccccc3)OC(=O)[C@H]1[C@@H]2C(N)=O | inactive
Cc1ccc(S(=O)(=O)N[C@H]2C=C[C@@H](CC(=O)NCCN3CCCCC3)O[C@@H]2CO)cc1 | inactive
Cc1noc(C)c1S(=O)(=O)Nc1ccc2c(c1)C(=O)N([C@H](C)CO)C[C@@H](C)[C@@H](CN(C)Cc1ccccc1)OCCCC[C@@H](C)O2 | inactive
C[C@@H]1CN([C@H](C)CO)C(=O)Cc2cc(NS(=O)(=O)c3ccc(F)cc3)ccc2O[C@@H]1CN(C)Cc1ccc(Cl)c(Cl)c1 | active
CC(=O)N(C)C[C@H]1Oc2ncc(C#C[C@@H](C)O)cc2C(=O)N([C@H](C)CO)C[C@@H]1C | inactive
C[C@@H]1CCCCO[C@H](CN(C)C(=O)Nc2ccc(F)cc2)[C@@H](C)CN([C@@H](C)CO)C(=O)c2cc(NS(=O)(=O)c3ccc(F)cc3)ccc2O1 | active
C[C@@H]1CN([C@@H](C)CO)C(=O)c2cc(/C=C/c3ccccc3)cnc2O[C@H]1CN(C)C(=O)C1CCOCC1 | inactive
O=C1NC2=C(C(=O)OC2)[C@H](c2ccccc2)N1 | active
Cc1noc(C)c1NC(=O)Nc1ccc2c(c1)CC(=O)N([C@@H](C)CO)C[C@@H](C)[C@H](CN(C)S(=O)(=O)c1cn(C)cn1)O2 | inactive
C[C@@H]1CN([C@@H](C)CO)C(=O)c2cccc(NS(=O)(=O)c3ccc(F)cc3)c2O[C@@H]1CN(C)Cc1ccc(-c2ccccc2)cc1 | active
CC(C)CC#Cc1ccc2c(c1)O[C@H](CN(C)Cc1cncnc1)[C@@H](C)CN([C@@H](C)CO)S2(=O)=O | inactive
C[C@@H]1CN([C@H](C)CO)C(=O)c2cc(NC(=O)Nc3ccc4c(c3)OCO4)ccc2O[C@@H](C)CCCCO[C@@H]1CN(C)CC1CCCCC1 | inactive
Cl.Clc1ccc(Cn2c(CN3CCCC3)nc3ccccc32)cc1 | inactive
COc1ccc(NC(=O)Nc2ccc3c(c2)C(=O)N([C@H](C)CO)C[C@@H](C)[C@H](CN(C)CC2CCCCC2)OCCCC[C@@H](C)O3)cc1 | active
COc1ccc2c3c([nH]c2c1)[C@H](CO)N(C[C@]13CCN(CC1)Cc1cc(ccc1F)F)C(=O)Nc1ccc(cc1)F | inactive
COCCNC(=O)C[C@H]1CC[C@H]2[C@@H](COC[C@H](O)CN2C(=O)Nc2ccc3c(c2)OCO3)O1 | inactive
COc1ccc(CN(C)C[C@@H]2OCCCC[C@H](C)Oc3ccc(NC(=O)Nc4ccccc4)cc3C(=O)N([C@@H](C)CO)C[C@@H]2C)cc1 | inactive
C[C@@H]1CN([C@@H](C)CO)C(=O)c2cccc(NS(=O)(=O)c3ccccc3)c2O[C@@H]1CN(C)S(=O)(=O)c1ccccc1 | inactive
COC1=C(OC)C(=O)C(CC=C(C)CCC=C(C)CCC=C(C)CCC=C(C)CCC=C(C)CCC=C(C)CCC=C(C)CCC=C(C)CCC=C(C)CCC=C(C)C)=C(C)C1=O | inactive
C[C@H](CO)N1C[C@H](C)[C@@H](CN(C)S(=O)(=O)c2ccc(Cl)cc2)Oc2ccc(NC(=O)Nc3cccc4ccccc34)cc2CC1=O | inactive
COc1ccc(CN(C)C[C@H]2Oc3ccc(NC(=O)Nc4ccc(C(F)(F)F)cc4)cc3CC(=O)N([C@H](C)CO)C[C@H]2C)cc1 | active

Structure (SMILES) | cytotoxicity call
Cc1ccc(S(=O)(=O)N(C)C[C@H]2Oc3c(NS(=O)(=O)c4cccs4)cccc3C(=O)N([C@H](C)CO)C[C@@H]2C)cc1 | inactive
C[C@@H]1CN([C@@H](C)CO)C(=O)c2cc(NC(=O)c3ccccc3)ccc2O[C@@H](C)CCCCO[C@H]1CN(C)S(=O)(=O)c1ccc(Cl)cc1 | active
C[C@@H]1CN([C@@H](C)CO)C(=O)c2cccc(NC(=O)Nc3ccc(F)cc3)c2O[C@H]1CN(C)Cc1ccc(Oc2ccccc2)cc1 | inactive
C[C@@H]1CN([C@@H](C)CO)C(=O)c2cc(NC(=O)CCCCCC(=O)Nc3ccccc3N)ccc2O[C@@H]1CN(C)C(=O)Nc1ccc(C(F)(F)F)cc1 | inactive
C[C@@H]1CN([C@@H](C)CO)C(=O)c2cc(NC(=O)Nc3ccc(C(F)(F)F)cc3)ccc2O[C@@H](C)CCCCO[C@H]1CN(C)C | inactive
C[C@@H]1CN([C@H](C)CO)C(=O)Cc2cc(NC(=O)NC3CCCCC3)ccc2O[C@@H]1CN(C)S(C)(=O)=O | active
C[C@H]1CN([C@@H](C)CO)C(=O)c2cccc(NC(=O)Nc3ccc(F)cc3)c2O[C@H]1CN(C)Cc1ccc(-c2ccccc2)cc1 | inactive
C[C@H]1CN([C@@H](C)CO)C(=O)c2cc(NC(=O)Nc3cccc4ccccc34)ccc2O[C@H]1CN(C)Cc1ccc(C(=O)Nc2ccccc2N)cc1 | inactive
CN(C)CCCNC(=O)C[C@H]1CC[C@H]2[C@@H](COC[C@@H](O)CN2S(=O)(=O)c2ccccc2)O1 | inactive
C[C@H](CO)N1C[C@H](C)[C@@H](CN(C)C(=O)C2CCOCC2)Oc2ncc(C#CCc3ccccc3)cc2C1=O | inactive
CC(C)CC#Cc1ccc2c(c1)O[C@H](CN(C)C(=O)Cc1ccncc1)[C@H](C)CN([C@H](C)CO)S2(=O)=O | inactive
O=c1nc(Nc2ccccc2)cn[nH]1 | inactive
COc1cccc(S(=O)(=O)N2C[C@@H](O)COC[C@@H]3O[C@H](CC(=O)NCCCN4CCOCC4)CC[C@H]32)c1 | inactive
COc1ccc(NC(=O)N(C)C[C@H]2Oc3ccc(NC(=O)CCN4CCOCC4)cc3CC(=O)N([C@H](C)CO)C[C@H]2C)cc1 | inactive
C[C@H](CO)N1C[C@H](C)[C@@H](CN(C)C(=O)Nc2cccc(C(F)(F)F)c2)OCc2ccccc2-c2c(n(C)c3ccccc23)C1=O | inactive
CN1CCN(C(=O)C[C@@H]2CC[C@H]3[C@@H](COC[C@@H](O)CN3Cc3ccc(Oc4ccccc4)cc3)O2)CC1 | inactive
C[C@@H]1CN([C@@H](C)CO)C(=O)c2cc(/C=C/c3ccccc3)cnc2O[C@H]1CN(C)C(=O)Nc1ccc(C(F)(F)F)cc1 | inactive
C[C@@H]1CN([C@H](C)CO)C(=O)c2cccc(NC(=O)Nc3ccccc3)c2O[C@@H]1CN(C)Cc1ccc(Cl)c(Cl)c1 | inactive
COCC#Cc1ccc2c(c1)O[C@H](CN(C)S(=O)(=O)c1cccc(F)c1)[C@@H](C)CN([C@H](C)CO)S2(=O)=O | inactive
O=C(C[C@@H]1CC[C@H](NS(=O)(=O)c2ccc(F)cc2)[C@@H](CO)O1)N1CCC(Cc2ccccc2)CC1 | inactive

— the antibiotic and cytotoxicity screens of Wong et al. (2023)
